Most compounds without a hit are left out; they make up all but 19% or so of the library.
IL-1B inflam inh: blocks inflammasome-driven IL-1 beta release; THP-1 LPS/ATP IL-1B secretion, AlphaLISA, 16 h; hits give low values; activity change, % at 57.5 µM; actives 4.7% (n = 360,000); AID 743279; in the data active = activity change below about -50%; inconclusive = mostly about -30% to -49%
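THP-1 cells pretreated 1 hr with compounds (up to 57.5 uM final), then stimulated with LPS (250 ng/mL final) plus ATP (1.25 mM final); secreted IL-1B measured by AlphaLISA after 16 hr, decreased signal indicating inhibition.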
DT40 TDP1 CPT: growth inhibition of DT40 Tdp1-/-;hTDP1 cells with camptothecin (screen for TDP1 inhibitors). AID 686979. chicken DT40 Tdp1-/-;hTDP1 cells + 20 nM CPT, ATP luminescence, 48 h. actives 12% (n = 420,000). Potency, µM (titrated, usually from 46.2 µM), usual class: inhibitors; also: nearly all actives have a fitted effect of over 55% in size
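Chicken DT40 Tdp1-/- cells complemented with human TDP1, 400 cells/well, exposed to compounds plus 20 nM camptothecin for at least 48 h at 37 C; viability read as ATP content by CellTiter-Glo luminescence.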
TDP1 cell noCPT: qHTS for Inhibitors of human tyrosyl-DNA phosphodiesterase 1 (TDP1): qHTS in cells in absence of CPT; DT40 Tdp1-/- hTDP1 cells, no CPT, ATP luminescence, 48 h; Potency, µM (highest dose often 46.2 µM), usual class: inhibitors; actives 15% (n = 420,000); also: nearly all actives have a fitted effect of over 55% in size
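Cells were dispensed at 400 per well, compounds added by pin tool, plates incubated ≥48 hr at 37 °C, then CellTiter-Glo added for 30 min at room temperature before luminescence reading. Line: DT40 Tdp1-/- complemented with hTDP1; camptothecin omitted.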
HT1080NT lethal: kills 2HG-producing HT-1080-NT fibrosarcoma cells. actives 1.6% (n = 360,000). Potency, µM (highest dose often 46.1 µM), most hits filed as cytotoxic. HT-1080-NT fibrosarcoma viability, CellTiter-Glo ATP luminescence, 48 h. AID 686970;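 also: NT is the 2HG producing partner of a matched IDH1 knockdown line; nearly all actives have a fitted effect of over 55% in size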
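HT-1080-NT fibrosarcoma cells (2HG-overproducing), 750 cells/well in RPMI with 5% FBS, dosed after 2 h and incubated 48 h at 37C. CellTiter-Glo luminescence normalized to DMSO and no-cell wells; concentration-response curves fitted and classed.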
HT1080 IDH1KD tx: toxicity to HT-1080 IDH1 knockdown cells (counter line); actives 2% (n = 360,000); Potency, µM (doses to about 46.1 µM), hits mostly cytotoxic; HT-1080 IDH1 knockdown viability, ATP luminescence, 48 h
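In this qHTS, HT-1080 cells depleted of IDH1 are exposed for 48 h at 37 °C to compound titrations. Toxicity is scored from CellTiter-Glo luminescence, with DMSO as full viability and medium alone as none.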
A number is an active result; - = inactive; ? = inconclusive; . = no result shown. Unless noted, calls follow the shape of the dose curve; as a rule, active = well fitted curve in the direction sought with a large enough effect; inconclusive = small, poorly fitted or top-dose-only effect, or another doubt; inactive = no such curve, though single readings can be large; an effect the other way counts as inactive or inconclusive.

SMILES	IL-1B inflam inh	DT40 TDP1 CPT	TDP1 cell noCPT	HT1080NT lethal	HT1080 IDH1KD tx
COC(=O)c1sc(-c2cccs2)cc1NC(=O)/C=C/C(=O)O	-92	?	15µM	?	?
Cc1ccc(C2CC(c3ccccc3Cl)n3nc(N)nc3N2)cc1 (stereo not drawn)	?	21µM	?	-	-
Cc1c(N)nc(C(CC(N)=O)NCC(N)C(N)=O)nc1C(=O)NC(C(=O)NC(C)C(O)C(C)C(=O)NC(C(=O)NCCc1nc(-c2nc(C(=O)NCCCN[C@@H](C)c3ccccc3)cs2)cs1)C(C)O)C(O[C@@H]1O[C@@H](CO)[C@@H](O)[C@H](O)[C@@H]1O[C@H]1O[C@H](CO)[C@@H](O)[C@H](OC(N)=O)[C@@H]1O)c1cnc[nH]1 (stereo partly drawn)	.	1.19µM	1.68µM	.	.
Cc1ccccc1N1CCN(C(=O)CN2C(=O)c3ccccc3C2=O)CC1	-	-	-	-	-
COc1cccc(NC(=O)CN(C)C(=O)C2=COCCO2)c1	-	-	-	-	-
Cc1nn(CC(=O)Nc2ccc3c(c2)nc(CCN2CCCCC2)n3C)c(=O)c2ccccc12	-	11µM	?	?	2.8µM
Cc1nn(-c2ccccc2)c2c1N(CC(=O)N1CCN(c3ccccc3F)CC1)C(=O)CS2	.	18µM	?	.	.
O=C(CCCCCn1c(=O)[nH]c2ccccc2c1=O)NCCc1ccccc1	.	0.29µM	0.46µM	.	.
COc1ccc(CN2C(=O)c3ccccc3C(/C=N\OCc3ccc(C)cc3)C2=O)cc1 (stereo not drawn)	-	21µM	21µM	-	-
Cc1ccc(S(=O)(=O)N2CCN(c3nc(Nc4ccccc4O)nc4ccccc34)CC2)cc1	.	?	?	-	-
CCOc1ccc(NC(=O)CCc2c(C)nc3cc(-c4ccc(Cl)cc4)nn3c2C)cc1	.	15µM	16µM	.	.
Cc1ccc(OCc2nc(-c3ccc(C(=O)NCc4ccc(OC(C)C)cc4)cc3)oc2C)cc1	.	?	20.6µM	.	.
COc1ccc(-c2noc(C3CCCN(C(=O)c4cccc(C)c4)C3)n2)cc1 (stereo not drawn)	?	16.4µM	16.4µM	-	-
C[N+]1(C2CCC3CCCC2C3O)CCCC1 (stereo not drawn)	-	-	-	-	-
NCC(O)c1ccc(O)c(O)c1 (stereo not drawn)	-	-	-	-	-
Cc1cc(C)n2c(Nc3c(C)cccc3C)c(CC(C)C)nc2n1	-	?	23.1µM	-	?
c1ccc(-c2cn3c(n2)-c2ccccc2C3)cc1	-	?	15µM	?	?
O=C1N2c3ccccc3CCc3cccc(c32)C1(O)C(F)(F)F (stereo not drawn)	-	-	-	-	-
O=C(NC1CCCC1)C(C1CC1)n1c(-c2ccnc3ccccc23)nc2ccccc21 (stereo not drawn)	-	?	?	-	-
CCCOc1ccc(F)cc1-c1cc(C(=O)Nc2ccc(OC)c(OC)c2)[nH]n1	-68	21µM	?	?	?
NCCCC(=O)N1c2ccccc2Sc2ccc(Cl)cc21	?	?	23.1µM	?	?
COc1ccc2c(c1)C(=NO)c1cc(OC)ccc1-2	?	?	?	-	-
CSc1ccc(CCNC(=O)c2ccc(-n3c(C)cc4c3CCCC4)cc2)cc1	.	21µM	18µM	.	.
O=C(COc1ccc(Br)cc1Cl)NC1CCN(Cc2ccccc2)CC1	-81	?	?	-	-
O=C(Nc1ccc(F)cc1)Nc1cc(OCC(F)(F)F)cc(OCC(F)(F)F)c1	-61	2.6µM	4.6µM	7.3µM	8.2µM
SMILES	IL-1B inflam inh	DT40 TDP1 CPT	TDP1 cell noCPT	HT1080NT lethal	HT1080 IDH1KD tx
COc1ccc(C)cc1S(=O)(=O)NCC(c1ccc2c(c1)OCO2)N1CCOCC1 (stereo not drawn)	-	-	?	-	-
O=C(Nc1cccc(C(F)(F)F)c1)Nc1ccc2snnc2c1	.	3.7µM	5.2µM	.	.
CC/C(=N\NC(=O)C(N)=O)c1ccccc1O	-	?	?	-	-
C=C(C)c1cccc(C(C)(C)NC(=O)N(Cc2ccccc2)Cc2ccco2)c1	-	16µM	21µM	-	?
COc1ccc(N2CCN(C(=O)CCS(=O)(=O)c3ccc(C)cc3)CC2)cc1	-	?	-	-	-
CCc1cc2c(=O)n(Cc3ccco3)c(SCC(=O)NCC3CCCO3)nc2s1 (stereo not drawn)	-	14.6µM	16.4µM	-	-
CCOC(=O)c1c(C)[nH]c(C(=O)OCC(=O)N2CCN(S(=O)(=O)c3ccc(C)cc3C)CC2)c1C	?	?	?	-	-
CCN1CCN(c2nc3c(C)cccn3c(=O)c2/C=C(\C#N)C(=O)NCCOC)CC1	-	-	-	-	-
Cc1cccc(CSc2cn(CC(=O)N3CCCCC3)c3ccccc23)c1	.	?	21µM	.	.
S=C(NCCc1ccccc1)N1CCN(C(c2ccccc2)c2ccccc2)CC1	-	12µM	16µM	-	-
CCOC(=O)N1CCN(CC(=O)Nc2cc(OC)c(OC)cc2C#N)CC1	-	-	-	-	-
CCOc1c(Br)cc(C(=O)Nc2cccc(S(=O)(=O)N3CCOCC3)c2)cc1OC	-	?	23µM	-	-
C=CCc1cc(Cl)ccc1OCCCNC(C)CC (stereo not drawn)	-	16µM	15µM	?	?
O=C(CCSc1nnc(-c2ccco2)o1)N1CCOCC1	-	-	-	-	-
Cc1ccc(Cl)cc1NC(=O)c1ccc(NC(=O)N2CCSc3ncccc32)cc1	.	?	21µM	.	.
CC(=O)c1cccc(NC(=O)CCc2nc3sc4c(c3c(=O)[nH]2)CCCC4)c1	-	?	13µM	?	-
N#CC1=C2SCC(O)(c3ccccc3)N2C(=O)CC1c1cccs1 (stereo not drawn)	?	1.16µM	1.03µM	0.631µM	0.355µM
COc1cc2c(cc1OC)C(C1C(=O)CCCC1=O)N(C(=O)CCl)CC2 (stereo not drawn)	-	-	-	-	-
Cc1oc(-c2ccc(-c3ccccc3)cc2)nc1CN(CCO)C(C)C	-82	-	?	?	23µM
Cn1nnnc1SCC(=O)Nc1nc(-c2ccc(F)c(F)c2)cs1	-	?	?	-	-
CCCn1c(=O)c2c(ncn2C)n(CCC)c1=O	-	?	3.7µM	-	-
Cc1cccc(OCCn2c(CCCO)nc3ccccc32)c1	-	-	-	-	-
O=C(CN1CCN(S(=O)(=O)c2ccc(Cl)c(C(F)(F)F)c2)CC1)NC(=O)NC1CCCCC1	-	21µM	?	-	-
CCOC(=O)c1c(NC(=O)CN2C(=O)NC3(CCCCC3)C2=O)sc(C)c1-c1ccc(C)cc1	-	18.4µM	20.6µM	-	-
CC12c3ccccc3C(c3ccccc31)C1C(=O)N(Cc3cccnc3)C(=O)[C@H]12 (stereo partly drawn)	-	18.4µM	?	-	-
Nc1nc(SCC(=O)Nc2ccc([N+](=O)[O-])cc2)[nH]c(=O)c1NC(=O)c1ccc(Br)o1	-	-	-	-	-
COc1ccc(CCN(C)C(=O)CCNS(=O)(=O)c2ccccc2C(F)(F)F)cc1OC	-	-	?	-	-
Cc1ccc(-c2nc3sc4c(c3c(=O)n2N)CC(C)(C)OC4)cc1	?	-	?	-	-
